Test results published in ChEMBL document CHEMBL3988442, “University of Dundee, Small-Polar-MMV Screening Library” (2021).
For some assays here: Entries with a potency or affinity are not part of this list.

What was measured:
Design in all cases: scale not given: direction of the effect not stated beside the values
[1] = target: Protein translocase subunit SecA (Escherichia coli (strain K12)) (UniProt P10408); assay: Assay to Identify E. coli SecA ATPase Inhibitors; type: functional; details: 30 µM
[2] = target: T1, Ubiquitin-activating enzyme e1, putative (Leishmania donovani (strain BPK282A1)) (UniProt E9BSI1); assay: Leishmania donovani Ubiquitin Activating Enzyme (LdE1); type: functional; details: 30 µM
T1 sequence (whole entry): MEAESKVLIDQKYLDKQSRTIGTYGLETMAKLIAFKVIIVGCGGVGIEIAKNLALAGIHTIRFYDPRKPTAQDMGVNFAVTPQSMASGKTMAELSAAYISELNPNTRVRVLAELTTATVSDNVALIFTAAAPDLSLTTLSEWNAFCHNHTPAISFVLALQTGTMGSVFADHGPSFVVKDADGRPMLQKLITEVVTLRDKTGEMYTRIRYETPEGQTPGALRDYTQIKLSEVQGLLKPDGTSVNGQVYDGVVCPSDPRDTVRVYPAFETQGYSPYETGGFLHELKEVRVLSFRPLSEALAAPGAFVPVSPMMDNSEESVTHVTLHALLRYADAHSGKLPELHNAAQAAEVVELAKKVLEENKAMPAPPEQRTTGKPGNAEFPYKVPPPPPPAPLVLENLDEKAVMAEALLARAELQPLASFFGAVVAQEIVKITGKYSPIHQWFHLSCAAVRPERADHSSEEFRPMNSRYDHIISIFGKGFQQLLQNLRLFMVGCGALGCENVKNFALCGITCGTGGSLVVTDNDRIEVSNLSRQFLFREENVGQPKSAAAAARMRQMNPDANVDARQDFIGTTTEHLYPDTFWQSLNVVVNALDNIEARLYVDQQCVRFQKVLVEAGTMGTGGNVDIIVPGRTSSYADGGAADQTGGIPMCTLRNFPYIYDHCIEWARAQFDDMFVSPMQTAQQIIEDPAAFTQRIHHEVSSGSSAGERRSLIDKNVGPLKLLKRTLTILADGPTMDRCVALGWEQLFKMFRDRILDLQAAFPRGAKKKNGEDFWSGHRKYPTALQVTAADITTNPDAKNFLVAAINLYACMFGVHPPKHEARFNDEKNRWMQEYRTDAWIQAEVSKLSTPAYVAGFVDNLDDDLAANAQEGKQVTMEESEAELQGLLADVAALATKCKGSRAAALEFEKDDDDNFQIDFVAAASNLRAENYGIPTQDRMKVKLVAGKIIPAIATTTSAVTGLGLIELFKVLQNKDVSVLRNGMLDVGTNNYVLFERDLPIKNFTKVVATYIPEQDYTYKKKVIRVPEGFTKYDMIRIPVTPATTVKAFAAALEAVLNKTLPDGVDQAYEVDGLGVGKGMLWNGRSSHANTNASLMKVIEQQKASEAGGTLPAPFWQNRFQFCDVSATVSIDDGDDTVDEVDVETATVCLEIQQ

[3] = target: AMP-activated protein kinase, AMPK (Homo sapiens) (UniProt P54646+O43741+P54619+Q9UGJ0+Q9Y478+Q13131+Q9UGI9); assay: AMP-dependent Kinase enzyme assay. An in vitro enzyme assay that detects ADP turnover that is directly proportional to AMPK activity. This uses naive AMPK that is activated during the assay with MK-8722; type: functional; details: 30 µM
[4] = target: Sialic acid-binding Ig-like lectin 9 (Homo sapiens) (UniProt Q9Y336); assay: Hs-Siglec9 ALPHAscreen SOP 20170721; details: 10 µM
Trypanosoma cruzi = assay: Trypanosoma cruzi phosphomannomutase and mannose-1-phosphate guanylyltransferase assay; type: functional; details: 10 µM
[5] = target: T2, Arginase-2, mitochondrial (Homo sapiens) (UniProt P78540); assay: in vitro enzyme assay to detect the production of urea directly proportional to the activity of Arginase II; type: functional; details: 33.3 µM; note: in the data most compounds retested in dose-response had high values
T2 sequence (whole entry): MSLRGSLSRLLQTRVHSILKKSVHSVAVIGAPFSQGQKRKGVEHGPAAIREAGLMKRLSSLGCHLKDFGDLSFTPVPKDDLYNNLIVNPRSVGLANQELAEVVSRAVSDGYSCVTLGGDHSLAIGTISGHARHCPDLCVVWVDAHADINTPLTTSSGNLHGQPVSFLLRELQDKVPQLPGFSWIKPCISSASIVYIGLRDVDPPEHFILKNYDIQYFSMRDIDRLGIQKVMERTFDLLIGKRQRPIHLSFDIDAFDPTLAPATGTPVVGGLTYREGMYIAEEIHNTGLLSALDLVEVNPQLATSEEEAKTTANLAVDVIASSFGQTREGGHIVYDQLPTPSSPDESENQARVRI

[6] = target: T3, Proteasome subunit beta (Trypanosoma cruzi) (UniProt O96673); assay: Trypanosoma cruzi proteasome chymotrypsin-like activity (TcProtChymo) assay.; note: in the data most compounds retested in dose-response had high values; type: functional; details: 9.37 µM
T3 sequence (whole entry): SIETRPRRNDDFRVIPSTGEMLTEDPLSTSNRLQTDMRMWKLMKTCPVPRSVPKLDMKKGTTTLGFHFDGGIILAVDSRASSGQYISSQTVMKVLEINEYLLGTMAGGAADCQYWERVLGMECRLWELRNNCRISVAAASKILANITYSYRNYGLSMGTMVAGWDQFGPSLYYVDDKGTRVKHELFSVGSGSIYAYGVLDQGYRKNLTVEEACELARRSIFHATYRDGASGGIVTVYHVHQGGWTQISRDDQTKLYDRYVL

Homo sapiens = species: Homo sapiens; assay: To identify inhibition of the IFN signalling (Jak-Stat) pathway via expression of an eGFP reporter gene under the control of an IFN-stimulated response element (ISRE) containing MxA promoter.; type: functional; details: 30 µM
[7] = target: T4, Tyrosyl-tRNA synthetase, putative (Trypanosoma cruzi (strain CL Brener)) (UniProt Q4DSP6); assay: Trypanosoma cruzi tyrosyl tRNA synthetase (TcYRS) _High Tyrosine SOP; type: functional; details: 30 µM; note: in the data most compounds retested in dose-response had high values
T4 sequence (whole entry): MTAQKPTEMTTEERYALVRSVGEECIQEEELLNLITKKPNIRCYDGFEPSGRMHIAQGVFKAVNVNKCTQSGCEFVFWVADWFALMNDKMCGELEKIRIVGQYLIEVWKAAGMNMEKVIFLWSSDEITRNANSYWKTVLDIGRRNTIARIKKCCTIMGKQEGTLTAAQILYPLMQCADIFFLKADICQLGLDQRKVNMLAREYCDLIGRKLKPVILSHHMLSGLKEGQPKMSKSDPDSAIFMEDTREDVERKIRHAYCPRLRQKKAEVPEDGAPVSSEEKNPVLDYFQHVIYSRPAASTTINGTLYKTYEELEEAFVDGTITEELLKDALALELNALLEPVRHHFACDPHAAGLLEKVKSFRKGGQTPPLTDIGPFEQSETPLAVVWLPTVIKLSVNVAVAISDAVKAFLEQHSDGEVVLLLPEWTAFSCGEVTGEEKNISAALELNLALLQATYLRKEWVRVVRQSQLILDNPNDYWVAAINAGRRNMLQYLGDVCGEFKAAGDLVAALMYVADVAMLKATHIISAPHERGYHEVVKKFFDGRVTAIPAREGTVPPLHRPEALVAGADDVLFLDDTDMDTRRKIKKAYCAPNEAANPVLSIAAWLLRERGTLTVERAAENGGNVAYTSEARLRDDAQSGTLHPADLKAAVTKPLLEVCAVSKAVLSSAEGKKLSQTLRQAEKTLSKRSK

[8] = target: T4, Tyrosyl-tRNA synthetase, putative (Trypanosoma cruzi (strain CL Brener)); assay: Trypanosoma cruzi tyrosyl tRNA synthetase (TcYRS) SOP; type: functional; details: 30 µM
[9] = target: Chromo domain-containing protein 1 (Saccharomyces cerevisiae (strain ATCC 204508 / S288c) (Baker's yeast)) (UniProt P32657); assay: ScCHD-1 Enzyme Inhibition Assay; type: functional; details: 30 µM; note: in the data most compounds retested in dose-response had high values
Chain of Chromo domain-containing protein 1 (Saccharomyces cerevisiae (strain ATCC 204508 / S288c) (Baker's yeast)) (P32657 whole entry, the tested form may be a part): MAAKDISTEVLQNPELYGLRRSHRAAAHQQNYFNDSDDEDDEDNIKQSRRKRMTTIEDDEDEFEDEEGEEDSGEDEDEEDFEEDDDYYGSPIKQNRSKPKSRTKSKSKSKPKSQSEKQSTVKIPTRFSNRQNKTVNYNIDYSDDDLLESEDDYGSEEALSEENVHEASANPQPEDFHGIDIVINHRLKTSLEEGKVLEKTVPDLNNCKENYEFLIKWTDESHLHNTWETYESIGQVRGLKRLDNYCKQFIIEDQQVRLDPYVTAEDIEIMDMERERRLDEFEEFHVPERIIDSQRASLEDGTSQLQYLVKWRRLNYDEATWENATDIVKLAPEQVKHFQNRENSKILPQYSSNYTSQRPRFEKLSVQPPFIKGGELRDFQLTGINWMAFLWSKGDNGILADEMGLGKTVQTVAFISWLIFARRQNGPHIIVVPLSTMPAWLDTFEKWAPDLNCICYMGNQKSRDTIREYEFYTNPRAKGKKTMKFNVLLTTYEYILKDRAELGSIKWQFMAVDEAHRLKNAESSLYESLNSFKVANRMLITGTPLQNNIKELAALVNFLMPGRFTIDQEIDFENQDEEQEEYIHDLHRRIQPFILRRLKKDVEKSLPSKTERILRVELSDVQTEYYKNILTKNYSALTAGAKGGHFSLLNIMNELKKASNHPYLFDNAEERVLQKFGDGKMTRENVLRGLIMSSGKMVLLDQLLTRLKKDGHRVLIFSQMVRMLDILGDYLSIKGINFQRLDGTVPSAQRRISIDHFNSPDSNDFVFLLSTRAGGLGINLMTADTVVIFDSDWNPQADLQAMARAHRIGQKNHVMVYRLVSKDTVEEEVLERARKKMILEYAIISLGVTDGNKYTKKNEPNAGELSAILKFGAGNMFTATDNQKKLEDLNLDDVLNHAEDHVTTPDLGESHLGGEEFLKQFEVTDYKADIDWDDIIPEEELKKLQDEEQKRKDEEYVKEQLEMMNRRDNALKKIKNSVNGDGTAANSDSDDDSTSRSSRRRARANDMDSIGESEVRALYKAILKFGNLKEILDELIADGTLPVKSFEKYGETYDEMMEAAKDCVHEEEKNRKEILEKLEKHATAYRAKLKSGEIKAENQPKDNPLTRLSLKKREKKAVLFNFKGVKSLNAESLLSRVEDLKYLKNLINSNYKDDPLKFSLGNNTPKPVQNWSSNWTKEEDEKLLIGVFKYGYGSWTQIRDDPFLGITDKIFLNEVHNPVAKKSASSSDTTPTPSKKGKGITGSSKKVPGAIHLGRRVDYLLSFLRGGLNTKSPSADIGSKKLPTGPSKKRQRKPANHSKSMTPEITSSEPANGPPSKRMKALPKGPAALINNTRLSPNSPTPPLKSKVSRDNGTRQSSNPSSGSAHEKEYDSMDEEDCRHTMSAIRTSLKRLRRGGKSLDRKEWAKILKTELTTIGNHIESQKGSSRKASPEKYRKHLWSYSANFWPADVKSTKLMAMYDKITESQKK

Chain of Protein translocase subunit SecA (Escherichia coli (strain K12)) (P10408 whole entry): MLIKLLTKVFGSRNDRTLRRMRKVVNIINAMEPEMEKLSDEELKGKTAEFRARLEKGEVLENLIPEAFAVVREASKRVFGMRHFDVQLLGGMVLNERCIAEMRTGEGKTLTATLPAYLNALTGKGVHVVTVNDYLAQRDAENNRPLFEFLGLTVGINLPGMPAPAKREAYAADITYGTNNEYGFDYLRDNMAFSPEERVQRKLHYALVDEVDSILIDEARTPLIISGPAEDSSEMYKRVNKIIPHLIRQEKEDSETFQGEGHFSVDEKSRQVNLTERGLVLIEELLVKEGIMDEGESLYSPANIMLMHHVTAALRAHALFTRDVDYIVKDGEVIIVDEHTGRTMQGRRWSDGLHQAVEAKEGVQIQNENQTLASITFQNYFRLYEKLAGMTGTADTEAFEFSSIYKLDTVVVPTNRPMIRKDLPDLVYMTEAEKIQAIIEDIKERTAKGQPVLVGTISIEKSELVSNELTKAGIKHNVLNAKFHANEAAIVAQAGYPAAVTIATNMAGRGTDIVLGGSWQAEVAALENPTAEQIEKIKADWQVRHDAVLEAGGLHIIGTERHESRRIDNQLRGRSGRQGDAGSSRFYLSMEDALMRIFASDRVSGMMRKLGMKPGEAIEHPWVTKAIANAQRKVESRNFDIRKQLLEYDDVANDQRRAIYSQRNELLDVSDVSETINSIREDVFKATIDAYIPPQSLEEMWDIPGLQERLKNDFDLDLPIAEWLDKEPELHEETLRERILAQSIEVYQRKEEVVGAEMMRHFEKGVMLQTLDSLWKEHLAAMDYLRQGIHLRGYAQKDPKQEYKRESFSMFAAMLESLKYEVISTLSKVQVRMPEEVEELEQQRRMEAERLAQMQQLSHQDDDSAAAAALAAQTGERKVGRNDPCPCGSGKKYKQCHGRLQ
Chain of Sialic acid-binding Ig-like lectin 9 (Homo sapiens) (Q9Y336 whole entry): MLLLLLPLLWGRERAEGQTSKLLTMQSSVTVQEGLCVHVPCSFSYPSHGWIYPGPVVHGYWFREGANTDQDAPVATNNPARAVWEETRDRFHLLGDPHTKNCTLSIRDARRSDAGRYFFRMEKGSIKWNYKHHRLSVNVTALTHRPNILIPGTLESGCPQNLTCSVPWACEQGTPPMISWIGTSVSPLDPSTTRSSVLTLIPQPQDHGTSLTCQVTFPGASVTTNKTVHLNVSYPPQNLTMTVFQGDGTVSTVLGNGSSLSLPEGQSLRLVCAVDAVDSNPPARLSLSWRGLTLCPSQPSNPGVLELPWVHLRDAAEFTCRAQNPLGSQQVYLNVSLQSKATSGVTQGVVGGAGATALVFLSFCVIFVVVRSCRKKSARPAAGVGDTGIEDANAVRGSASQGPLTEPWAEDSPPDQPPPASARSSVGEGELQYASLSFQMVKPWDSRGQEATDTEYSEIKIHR

| SMILES | Percent Effect [1] [%] | Percent Effect [2] [%] | Percent Effect [3] [%] | Percent Effect [4] [%] | Percent Effect (Trypanosoma cruzi) [%] | Percent Effect [5] [%] | Percent Effect [6] [%] | Percent Effect (Homo sapiens) [%] | Percent Effect [7] [%] | Percent Effect [8] [%] | Percent Effect [9] [%] |
| --- | --- | --- | --- | --- | --- | --- | --- | --- | --- | --- | --- |
| Cc1ccc(C(=O)N2CCC3(CCC(=O)N(CC(N)=O)C3)CC2)c(O)c1 | 1.03 | 4.17 | -0.266 | -3.34 | -2.82 | -2.65 | 14.2 | -6.14 | 3.16 | 5.13 | -3 |
| Cc1nn(C)c(N(C)C)c1CNC1CCc2c(F)cccc21 (configuration not stated) | 0.322 | 13.2 | -5.14 | -4.54 | 4.89 | 5.75 | 17 | -1.05 | 6.37 | 17.1 | -6.66 |
| CC(=O)NCC(=O)N1Cc2nccn2CC(CN2CCCC2)C1 (configuration not stated) | -4.42 | 5.41 | 1.1 | -2.08 | -5.77 | 0.955 | 19.6 | 5.21 | 6.49 | 10.3 | -0.00691 |
| Cc1oc(-c2nc(C#N)c(N(C)C)o2)cc1S(=O)(=O)N1CCCC1 | -3.98 | 4 | -2.67 | 8.99 | 2.75 | -7.92 | 17.2 | -8.23 | 1.06 | 10.3 | -0.712 |
| COc1ccc(-c2nccnc2C2CCN(C(C)=O)CC2)cc1 | -3.54 | 25.7 | -4.6 | -7.08 | 0.395 | -3.48 | 11.7 | 8.34 | 1.07 | 9.09 | -9.8 |
| CN1CCN(C(=O)c2cncc(CC3CCCN(C)C3)c2)CC1 (configuration not stated) | -3.41 | 9.46 | 5.47 | 12 | -8.3 | -7.66 | 12 | 15.9 | 1.07 | 1.3 | -9.97 |
| O=C(CCCn1cncn1)NC1(c2ccccc2)CCC1 | -7.52 | 7.79 | 1.86 | 8.16 | -6 | -11 | 13.6 | 15.5 | 3.23 | 11.1 | -1 |
| CC(C)c1csc(C2CCCN(C(=O)c3ncccn3)C2)n1 (configuration not stated) | -4.12 | -2.7 | 4.03 | -10.4 | -4.99 | -0.744 | 3.69 | 7.7 | -3.23 | -3.7 | -2.9 |
| COCc1nc(N(C)C)ncc1C(=O)Nc1ccn(C)n1 | -6.73 | 12 | -5.52 | 4.28 | 1.38 | -7.22 | 5.36 | 0.526 | 4.23 | 10.3 | -10.2 |
| O=C(Cn1ccc2c(Cl)cccc21)N[C@@H](C(=O)O)c1ccccc1 | -1.64 | 4 | 6.31 | 0.703 | -4.71 | -7.57 | 19.8 | -11.3 | -7.41 | -2.56 | -4.5 |
| CCN(C(=O)CCCOc1ccccc1F)c1ccncc1 | -5.32 | 18.4 | -2.56 | 5.73 | 5.36 | -20.1 | 10.1 | 11.9 | 5.32 | 7.79 | -5.44 |
| OC(CN1CCOCC1)c1ccc(OC(F)(F)F)cc1 (configuration not stated) | -5.02 | 2.7 | 35.5 | -1.38 | 0.283 | 0.401 | 4.32 | 1.68 | 6.4 | 13.6 | -7.59 |
| CN(C)C(=O)N1CCc2c(nnn2C)C1COCc1ccccc1 (configuration not stated) | -4.49 | 21.3 | -8.1 | -0.726 | 5.21 | -42.1 | 13.7 | -0.202 | 7.29 | 27.5 | -6.92 |
| CN1CCOC(CN(C(=O)CC2CCCC2)c2nccs2)C1 (configuration not stated) | -0.692 | 0 | 6.23 | 8.01 | 0.464 | -4.25 | -2.69 | 7.78 | -3.96 | -6.1 | 2.72 |
| CNC(=O)NC(=O)CN1CCC(c2c[nH]c3ccc(OC)cc23)CC1 | -5.27 | 10.7 | -5.74 | 22.2 | 0.292 | 4.69 | 12.4 | 7.02 | 9.29 | 18.5 | -8.18 |
| Cn1cc(C2CCCN2C(=O)Cc2n[nH]c3ccccc23)cn1 (configuration not stated) | -3.26 | 22.8 | 4.87 | -9.88 | 6.33 | 0.76 | 13 | 7.84 | 6.4 | 21.5 | -11.7 |
| Cc1nn(C)c(Cl)c1C1CCCN1C(=O)c1cc[nH]n1 (configuration not stated) | -1.54 | 2.7 | -1.34 | 13.1 | 2.74 | -2 | 8.83 | -3.1 | 2.46 | 11.1 | -9.56 |
| O=C1NCCN1C1CCCN(Cc2nnc(-c3ccc(F)cc3)o2)C1 (configuration not stated) | -1.01 | 2.7 | -4.34 | 16.6 | 6.04 | 2.03 | 9.7 | -7.13 | 3.96 | 15.8 | -2.67 |
| c1cncc(OCc2noc3c2CN(Cc2ccoc2)CC3)c1 | -1.69 | 22.7 | -8.08 | -0.376 | 3.93 | -2.99 | 22.7 | 8.21 | 5.29 | 15.4 | -11.2 |
| Cc1ccc(C(CNCC2CC2)N2CCOCC2)s1 (configuration not stated) | 4.94 | 8.11 | -0.221 | 3.49 | -6.05 | 1.67 | 11.9 | 26.7 | 9.9 | 8.54 | -6.06 |
| Cc1cn(-c2ccccc2)nc1NS(=O)(=O)c1cc(C(=O)O)cs1 | -9.57 | -5.48 | -4.37 | 14.1 | -2.15 | -0.455 | 11.9 | 6.83 | -8.6 | -12.5 | -5.44 |
| CC1=N[C@@]2(CC[C@@H]3CN(S(=O)(=O)CC(C)C)C[C@@H]32)C(=O)N1CC(C)C | -5.41 | 5.41 | 5.56 | -6.18 | -2.64 | 2.23 | 23.8 | -9.78 | 3.24 | 10.3 | -0.878 |
